{"source": "PubChem BioAssay (Tox21)", "note": "Records with an inconclusive call do not appear. A number with no mark means an inactive call. Calls of active or inactive are those of the source. The call rests on the fitted dose curve. On the % scale 0 is the no-effect control and ±100 the full control effect; potency means the concentration at half of the fitted maximal effect."}
{"assay": "qHTS assay to identify small molecule antagonists of the estrogen receptor alpha (ER-alpha) signaling pathway using the BG1 cell line (AID 743080);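 further: BG1 cells stimulated with 17beta-estradiol alongside compound; nearly all actives have a fitted effect of over 25% in size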", "conditions": "BG1Luc4E2 ERE-luciferase antagonist mode, luminescence; series mostly up to 70.3 µM; activity change, negative = inhibition: at the top concentration", "text": "National Center for Advancing Translational Sciences [NCATS]\nNIH Chemical Genomics Center [NCGC]\nU.S. Environmental Protection Agency [EPA]\nNational Institutes of Environmental Health Sciences [NIEHS]\nNational Toxicology Program [NTP]\nU.S. Food and Drug Administration [FDA]\nEstrogen receptor (ER), a nuclear hormone receptor, plays an important role in development, metabolic homeostasis and reproduction. Endocrine disrupting chemicals (EDCs) and their interactions with steroid hormone receptors like ER causes disruption of normal endocrine function. Therefore, it is important to understand the effect of environmental chemicals on the ER signaling pathway. To identify ER antagonists, BG1-Luc-4E2 cell line (provided by Dr. Michael Denison from University of California) has been used to screen the Tox21 10K compound library. BG1Luc4E2 cell line endogenously expresses full-length ER-alpha and is stably transfected with a plasmid containing four estrogen responsive elements (ERE) upstream of a luciferase reporter gene.\nTox21 Assay Protocol Summary:\nBG1-Luc-4E2 cells were cultured in phenol red free assay medium containing 10% charcoal stripped FBS for 5 days before the assay was performed. The cells were dispensed at 4,000 cells/4 uL of assay medium per well into white wall/solid-bottom 1536-well plates using a Multidrop Combi (ThermoFisher Scientific, Waltham, MA) dispenser. The assay plates were incubated at a 37C and 5% CO2 for 24 h, and then 23 nL of compounds dissolved in DMSO, positive controls or DMSO only was transferred to the assay plate using a Pintool station (Kalypsys, San Diego, CA), followed by addition of 1 uL of 17beta-estradiol in assay medium using a Flying Reagent Dispenser (Aurora Discovery, San Diego, CA). After the plates were incubated at 37 C and 5% CO2 for 21.5 h, 1 uL of CellTiter-Fluor reagent (Promega, Madison, WI) of measuring cytotoxicity was added using Flying Reagent Dispenser (FRD) to each well. The assay plates were incubated at 37 C and 5% CO2 for additional 30 min and the fluorescence intensity was quantified by a ViewLux plate reader (PerkinElmer, Shelton, CT). For measuring luciferase reporter gene activity, 4 uL of ONE-Glo reagent (Promega) was added to each plate using an FRD and luminescence was quantified by a ViewLux plate reader after 30 min incubation at room temperature."}
{"smiles": "COCc1cnc(C2=NC(C)(C(C)C)C(=O)N2)c(C(=O)O)c1", "note": "(stereo not given)", "activity change, negative = inhibition": "1.98%"}
{"smiles": "O=CC=O", "Potency": "inactive"}
{"smiles": "CCCN(CCC)c1c([N+](=O)[O-])cc(C(C)C)cc1[N+](=O)[O-]", "Potency": "inactive"}
{"smiles": "CN1C[C@H](C(=O)N[C@]2(C)O[C@@]3(O)[C@@H]4CCCN4C(=O)[C@H](Cc4ccccc4)N3C2=O)C=C2c3cccc4[nH]cc(c34)C[C@H]21", "Potency": "inactive"}
{"smiles": "CCC(C)(C)c1ccc(O)c(C(C)(C)CC)c1", "Potency": "61.1 µM (active)"}
{"smiles": "CC(C)(c1ccccc1)c1cc(-n2nc3ccccc3n2)c(O)c(C(C)(C)c2ccccc2)c1", "activity change, negative = inhibition": "0.382%"}
{"smiles": "O=[N+]([O-])O[C@H]1CO[C@H]2[C@@H]1OC[C@H]2O[N+](=O)[O-]", "activity change, negative = inhibition": "0.945%"}
{"smiles": "CCCC[N+](CCCC)(CCCC)CCCC", "activity change, negative = inhibition": "-4.09%"}
{"smiles": "Cc1nc2ccccc2c(=O)n1-c1ccccc1Cl", "activity change, negative = inhibition": "11.2%"}
{"smiles": "CC(C)(C)N(NC(=O)c1ccc(Cl)cc1)C(=O)c1ccccc1", "activity change, negative = inhibition": "-0.124%"}
{"smiles": "CCCCC1C(=O)NC(=O)N(C2CCCCC2)C1=O", "note": "(stereo not given)", "activity change, negative = inhibition": "-7.46%"}
{"smiles": "CC(C)(C)NCC(O)c1cc(Cl)c(N)c(C(F)(F)F)c1", "note": "(stereo not given)", "activity change, negative = inhibition": "7.39%"}
{"smiles": "CN(C1CCCCC1)C1CCCCC1", "activity change, negative = inhibition": "1.21%"}
{"smiles": "Cc1nc(N(C)C)nc(OC(=O)N(C)C)c1C", "activity change, negative = inhibition": "-8.84%"}
{"smiles": "CC(C)(C)c1ccc(CCOc2ncnc3ccccc23)cc1", "activity change, negative = inhibition": "0.128%"}
{"smiles": "NNCCO", "activity change, negative = inhibition": "-1.36%"}
{"smiles": "NP(N)(=O)NC(=O)c1ccc(F)cc1", "activity change, negative = inhibition": "1.87%"}
{"smiles": "CCC(C)Cl", "note": "(stereo not given)", "activity change, negative = inhibition": "-17.3%"}
{"smiles": "C=CCc1ccccc1O", "activity change, negative = inhibition": "-4.48%"}
{"smiles": "COC(=O)C1(O)c2ccccc2-c2ccccc21", "activity change, negative = inhibition": "0.503%"}
{"smiles": "Cc1ccc2c(C)cccc2c1", "activity change, negative = inhibition": "-4.37%"}
{"smiles": "c1ccc2sc(SNC3CCCCC3)nc2c1", "Potency": "inactive"}
{"smiles": "OC[P+](CO)(CO)CO", "Potency": "inactive"}
{"smiles": "O=C1NC(=O)C(=O)C(=O)N1", "activity change, negative = inhibition": "1.13% [at 95 µM]"}
{"smiles": "CCCC1CCCCN1", "note": "(stereo not given)", "activity change, negative = inhibition": "1.67%"}
{"smiles": "CN(C)C(=O)Nc1cccc(OC(=O)NC(C)(C)C)c1", "activity change, negative = inhibition": "3.82%"}
{"smiles": "CCCCC#N", "activity change, negative = inhibition": "-4.89%"}
{"smiles": "NCCc1cc(O)c(O)cc1O", "activity change, negative = inhibition": "-3.02%"}
{"smiles": "Nc1cccc2ccccc12", "Potency": "inactive"}
{"smiles": "c1ccc2c(c1)sc1ccccc12", "Potency": "inactive"}
{"smiles": "CCC[N+](CCC)(CCC)CCC", "activity change, negative = inhibition": "1.77%"}
{"smiles": "C[N+](C)(C)CC1CO1", "note": "(stereo not given)", "activity change, negative = inhibition": "1.25%"}
{"smiles": "CCC(C)(C)O", "activity change, negative = inhibition": "-1.45%"}
{"smiles": "CCCCCCCCCCCC[N+](C)(C)CCOc1ccccc1", "activity change, negative = inhibition": "-12.8%"}
{"smiles": "CCCCCCCCCCCCN=C(N)N", "activity change, negative = inhibition": "-30.4% [at 3.79 µM]"}
{"smiles": "Cc1nnc(-c2ccccc2)c(=O)n1N", "activity change, negative = inhibition": "14.2%"}
{"smiles": "CCCCC(CC)CO[N+](=O)[O-]", "note": "(stereo not given)", "activity change, negative = inhibition": "8.49%"}
{"smiles": "COc1cc(CC(C)N)c(OC)cc1Br", "note": "(stereo not given)", "Potency": "inactive"}
{"smiles": "CC(=O)OC(c1ccccc1)C(Cl)(Cl)Cl", "note": "(stereo not given)", "Potency": "68.6 µM (active)"}
{"smiles": "CC(C)OC(=O)Cc1ccccc1", "activity change, negative = inhibition": "10.5% [at 95 µM]"}
